# Experimental data as given in PubChem BioAssay AID602256 (National Center for Advancing Translational Sciences (NCATS), 2012).
# Records with an inconclusive call do not appear. Unmarked numbers belong to inactive results. Calls of active or inactive are those of the source. The call rests on the fitted dose curve; in most records, active means well fitted curve in the direction sought with a large enough effect; inconclusive means small, poorly fitted or top-dose-only effect, or another doubt; inactive means no such curve, though single readings can be large or run the other way.
# Target: Relaxin receptor 1 (Homo sapiens) (UniProt Q9HBX9)
# Experiment: qHTS Assay for Agonists of the Relaxin Receptor RXFP1: RXFP1 SAR
# Conditions: HEK293T-RXFP1 cAMP TR-FRET, 30 min; efficacy: hits give high values
# Text: The relaxin hormone is involved in the variety of biological functions in normal tissues and diseases. The role of relaxin is well-established in female reproduction and parturition, mammary gland and endometrial development, maintenance of myometrial quiescence during pregnancy. Relaxin signaling through its G protein-coupled receptor (GPCR) RXFP1 results in ECM remodeling through regulation of collagen deposition, cell invasiveness, proliferation and overall tissue homeostasis. […] Recombinant human relaxin (rhRlx) is currently being tested in clinical trials as a protective agent in congestive heart failure, in treating severe preeclampsia, and as an anti-fibrotic agent in systemic sclerosis. Upon relaxin binding RXFP1 activation leads to the activation of adenylate cyclase (AC) via Gs. cAMP will activate PKA, which phosphorylates many signaling proteins. Thus, detection of cAMP increase is an easy and reliable indication of relaxin receptor activation. To screen for agonists of the relaxin receptor, a HEK293T cell line stably transfected with RXFP1 was used. RXFP1 activation was assayed by changes in cAMP levels as detected with a time-resolved fluorescence energy transfer (TR-FRET) cAMP detection kit. NIH Chemical Genomics Center [NCGC] NIH Molecular Libraries Probe Production Centers Network [MLPCN] MLPCN Grant: R03 MH085705-01A1 Assay Submitter (PI): Alexander Agoulnik
# This is a cell-based assay for cAMP second messenger response to screen for agonists of the RXFP1 receptor. The assay was conducted in the presence of a PDE4 inhibitor (Ro 20174). The cells were lysed and the cAMP levels were measured with a TR-FRET cAMP kit. Presence of cAMP in the cell lysate disrupts binding between the cryptate-labeled anti-cAMP and d2-labeled cAMP pair, leading to a decrease in the TR-FRET signal. Data were normalized to the controls for basal activity (buffer only) and 100% activity (29 nM porcine relaxin). The EC50 values were determined from concentration-response data modeled with the standard Hill equation 1536-well assay protocol for the HEK293 RXFP1 cAMP assay: (1) Add 3 ul HEK293 RXFP1 cell culture. 2000 cells/well in DMEM/F12, 10% FBS, 1x Pen/Strep (dispensed offline with MultiDrop Combi). (2) Incubate 16-24 hr at 37C, 5% CO2. (3) Add 1 ul 400uM Ro20174 in DPBS, 0.05% BSA, 0.005% Tween 20. (3) Add 23 nl compounds in DMSO solution. Final concentration was 0.5 - 58 uM. (4) Incubate 30 min at 37C, 5% CO2. (5) Add 1 ul cAMP-d2 in lysis buffer (HTRF cAMP HiRange kit, CisBio). (6) Add 1 ul anti-cAMP antibody-cryptate in lysis buffer (HTRF cAMP HiRange kit, CisBio). (7) Incubate 30 min at room temperature. (6) Detect the assay plate in a ViewLux plate reader (PerkinElmer) with Ex=320 nm, Em1=615 nm and Em2=665 nm. Keywords: relaxin, RXFP1, RXFP2, G-protein coupled receptor, cAMP, agonist, high throughput screening, MLSMR, MLSCN, NIH Roadmap, qHTS and NCGC
# Sequence of Relaxin receptor 1 (Homo sapiens) (Q9HBX9 whole entry, looked up): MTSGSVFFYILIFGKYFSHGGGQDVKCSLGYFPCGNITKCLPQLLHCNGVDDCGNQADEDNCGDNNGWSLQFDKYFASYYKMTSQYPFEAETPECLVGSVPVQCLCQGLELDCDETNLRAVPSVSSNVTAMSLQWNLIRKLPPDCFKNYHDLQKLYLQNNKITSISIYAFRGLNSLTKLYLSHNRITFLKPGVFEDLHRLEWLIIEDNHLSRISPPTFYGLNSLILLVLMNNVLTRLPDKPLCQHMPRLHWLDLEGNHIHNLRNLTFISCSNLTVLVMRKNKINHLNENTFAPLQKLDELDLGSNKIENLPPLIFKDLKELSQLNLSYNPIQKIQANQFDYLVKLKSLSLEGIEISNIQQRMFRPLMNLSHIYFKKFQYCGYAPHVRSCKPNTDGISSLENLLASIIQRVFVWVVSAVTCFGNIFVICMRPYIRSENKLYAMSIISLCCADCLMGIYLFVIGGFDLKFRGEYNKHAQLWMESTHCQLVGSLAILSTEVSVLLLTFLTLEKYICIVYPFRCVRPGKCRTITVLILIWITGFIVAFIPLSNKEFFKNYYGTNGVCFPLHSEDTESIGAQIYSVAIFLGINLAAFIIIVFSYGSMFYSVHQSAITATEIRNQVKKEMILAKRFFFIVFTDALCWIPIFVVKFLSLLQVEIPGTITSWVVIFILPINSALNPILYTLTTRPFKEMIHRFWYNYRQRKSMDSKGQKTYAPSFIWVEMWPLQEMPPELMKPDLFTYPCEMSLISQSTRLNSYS
SMILES,Potency,efficacy [%]
O=C(Nc1cccc(F)c1)c1ccccc1NC(=O)C1CCCCC1,13.3 µM (active),
CCOc1ccccc1S(=O)(=O)Nc1ccccc1C(=O)Nc1cccc(S(=O)(=O)C(F)(F)F)c1,,-2.44
COc1ccccc1C(=O)Nc1ccccc1C(=O)Nc1cccc(SC(F)(F)F)c1,0.297 µM (active),
CC(C)(C)c1cccc(NC(=O)c2ccccc2NC(=O)C2CCCCC2)c1,2.65 µM (active),
O=C(Nc1cccc([N+](=O)[O-])c1)c1ccccc1NC(=O)C1CCCCC1,5.93 µM (active),
COc1ccccc1Nc1ccccc1C(=O)Nc1cccc(C(F)(F)F)c1,4.71 µM (active),
CCOc1ccccc1C(=O)Nc1ccccc1C(=O)Nc1cccc(C(F)(F)F)c1,0.265 µM (active),
CCOc1ccccc1C(=O)Nc1cccnc1C(=O)Nc1cccc(S(=O)(=O)C(F)(F)F)c1,4.71 µM (active),
CN(C)CCOc1ccccc1C(=O)Nc1ccccc1C(=O)Nc1cccc(C(F)(F)F)c1,3.74 µM (active),
O=C(Nc1cccc(C(F)(F)F)c1)c1ccccc1NC(=O)C1CCCCCC1,2.11 µM (active),
O=C(Nc1cccc(-c2ccccc2C(F)(F)F)c1)c1ccccc1NC(=O)C1CCCCC1,2.65 µM (active),
O=C(Nc1cccc(SC(F)(F)F)c1)c1ccccc1NC(=O)C1CCCCC1,1.88 µM (active),
CCOc1ccccc1C(=O)Nc1cnccc1C(=O)Nc1cccc(S(=O)(=O)C(F)(F)F)c1,2.97 µM (active),
Cc1ccccc1C(=O)Nc1ccccc1C(=O)Nc1cccc(C(F)(F)F)c1,4.2 µM (active),
